From PubChem BioAssay (EPA / NIEHS) come the findings set out here.

Experiment [1] in a line: TOX21_TRB_BLA_Antagonist_Followup_viability: Viability Assessment in the Tox21 Thyroid Hormone Receptor beta Antagonism Beta-lactamase (BLA) Follow-Up Assay (AID 2283961). An outline of the steps:
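HEK293T cells stably expressing GAL4-DBD/human TRβ-LBD with UAS-bla reporter, 3,000 cells/well in phenol red-free DMEM, 2% charcoal-stripped FBS. Compounds at 11 concentrations in triplicate, 18 h at 37C/5% CO2; viability by CellTiter-Glo luminescence after 30 min at room temperature.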

For experiment [2], the target named is Retinoic acid receptor RXR-alpha (Homo sapiens) (UniProt P19793). The experiment can be described thus: TOX21_TR_RXR_BLA_Antagonist_Followup_ratio: Tox21 Thyroid Hormone Receptor beta Retinoid X Receptor alpha (RXRa) Antagonism Beta-lactamase (BLA) Follow-Up Assay, Ratio (AID 2283972). The text has this:
GeneBLAzer RXRa-UAS-bla HEK293T assay (RXRa-bla) (ThermoFisherScientific Catalog No. K1697) was run in qHTS 1536 well format as a secondary assay for specificity of response in the TOX21_TR_GH3_LUC_Agonist assay.TOX21_TR_RXR_BLA_Antagonist_Followup_ratio is an assay readout measuring reporter gene via receptor activity and designed using inducible reporter (beta lactamase induction) detected with GAL4 b-lactamase reporter gene. The signal is derived from the ratio of cleaved (ch2) to uncleaved (ch1) reporter gene substrate used as the measure of target activity.Data from the assay component TOX21_TR_RXR_BLA_Antagonist_Followup_ratio was analyzed into 1 assay endpoint. This assay endpoint, TOX21_TR_RXR_BLA_Antagonist_Followup_ratio, was analyzed in the positive analysis fitting direction relative to DMSO as the negative control and baseline of activity. Using a type of inducible reporter, loss-of-signal activity can be used to understand changes in the reporter gene as they relate to the gene RXRA. Furthermore, this assay endpoint can be referred to as a primary readout, because this assay has produced multiple assay endpoints and this ratio serves a reporter gene function to understand target activity. To generalize the intended target to other relatable targets, this assay endpoint is annotated to the nuclear receptor intended target family, where subfamily is non-steroidal.
Cell Media Required: Growth (90% DMEM/F-12, 10% Fetal Bovine Calf Serum, 100U/ml Penicillin, 100 ug/ml Streptomycin), Assay (10ng/mL sodium selenite, 10 ug/mL humanapo-transferrin, […] uM ethanolamine, 10 ug/mL insulin, 500 ug/mL bovine serum albumin (BSA))Assay Protocol: RXRa-bla cells were seeded at 2,500/well in 6 uL of the assay medium containing phenol red-free DMEM with 2% charcoal-stripped FBS in 1,536-well black-wall/clear-bottom plates (Greiner Bio-One North America) usinga Multidrop Combi dispenser. After5-h incubation at 37C/5% CO2 for cell attachment, 23 nL of follow-up compounds dissolved in DMSO, 11 concentrations in triplicate, and the positive control (9-cis retinoic acid) were transferred to the assay plates using a Pintool station. The assay plates were incubated at 37C/5% CO2 for 16h. One microliter of LiveBLAzer FRET-B/GCCF4-AM substrate (Life Technologies) was added to each well using an FRD. After 2-h incubation at room temperature, the fluorescence intensity was measured using an Envision plate reader (Perkin Elmer). Data were expressed as the ratio of 460:530 nm.

Experiment [3] can be described thus: TOX21_TR_RXR_BLA_Antagonist_Followup_viability: Viability Assessment in the Tox21 Thyroid Hormone Receptor beta Retinoid X Receptor alpha (RXRa) Antagonism Beta-lactamase (BLA) Follow-Up Assay (AID 2283979). An outline of the steps: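 Follow-up compounds (11 concentrations, triplicate) were incubated 16 h at 37C/5% CO2 with HEK293T RXRa-bla cells seeded at 2,500/well in charcoal-stripped-serum medium. ATP content by CellTiter-Glo luminescence gave viability; curves fitted in both directions against DMSO.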

The nature of experiment [4]: CCTE_Harrill_HTTr_Viability_DMEM_6hr: (Pilot) CCTE's 6-hour Cell Viability Assessment for the High-Throughput Transcriptomics (HTTr) Platform, in MCF-7 cells cultured in DMEM + 10% fetal bovine serum, Harrill Lab (AID 2283973; active = hit-call score of the fitted dose curve at least 0.9, where 1 is the maximum; inactive = score below 0.9). A digest of the protocol: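 MCF-7 cells in DMEM + 10% FBS, eight-point dilution series, 6 h exposure. Membrane integrity by propidium iodide exclusion with high-content imaging; bidirectional fit versus DMSO.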

Experiment [5] is described as follows: CCTE_Harrill_HTTr_Viability_DMEM_12hr: (Pilot) CCTE's 12-hour Cell Viability Assessment for the High-Throughput Transcriptomics (HTTr) Platform, in MCF-7 cells cultured in DMEM + 10% fetal bovine serum, Harrill Lab (AID 2283974; active = hit-call score of the fitted dose curve at least 0.9, where 1 is the maximum; inactive = score below 0.9). A digest of the protocol: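 MCF-7 cells in DMEM + 10% FBS exposed 12 h to an eight-point dilution series; membrane integrity scored by propidium iodide exclusion with high-content imaging, bidirectional fitting versus DMSO.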

Experiment [6] can be described thus: CCTE_Harrill_HTTr_Viability_DMEM_24hr: (Pilot) CCTE's 24-hour Cell Viability Assessment for the High-Throughput Transcriptomics (HTTr) Platform, in MCF-7 cells cultured in DMEM + 10% fetal bovine serum, Harrill Lab (AID 2283975; active = hit-call score of the fitted dose curve at least 0.9, where 1 is the maximum; inactive = score below 0.9). A digest of the protocol:
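MCF-7 cells in DMEM with 10% FBS exposed for 24 hours to an eight-point dilution series. Membrane integrity by propidium iodide exclusion with high content imaging; bidirectional fit against DMSO.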

Experiment [7] is described as follows: CCTE_Harrill_HTTr_Viability_PRF_DMEM_6hr: (Pilot) CCTE's 6-hour Cell Viability Assessment for the High-Throughput Transcriptomics (HTTr) Platform, in MCF-7 cells cultured phenol red-free DMEM + 10% charcoal-stripped fetal bovine serum, Harrill Lab (AID 2283976; active = hit-call score of the fitted dose curve at least 0.9, where 1 is the maximum; inactive = score below 0.9). A digest of the protocol: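 MCF-7 cells in phenol red-free DMEM with 10% charcoal-stripped FBS exposed 6 hours to an eight-point dilution series. Propidium iodide exclusion imaged; curves fitted bidirectionally against DMSO.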

Experiment [8] in a line: CCTE_Harrill_HTTr_Viability_PRF_DMEM_12hr: (Pilot) CCTE's 12-hour Cell Viability Assessment for the High-Throughput Transcriptomics (HTTr) Platform, in MCF-7 cells cultured in phenol red-free DMEM + 10% charcoal-stripped fetal bovine serum, Harrill Lab (AID 2283977; active = hit-call score of the fitted dose curve at least 0.9, where 1 is the maximum; inactive = score below 0.9). An outline of the steps:
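MCF-7 cells in phenol red-free DMEM with 10% charcoal-stripped FBS exposed 12 hours to an eight-point dilution series. Viability assessed by high-content imaging of propidium iodide exclusion; bidirectional fit versus DMSO.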

Experiment [9] can be described thus: TOX21_TR_RXR_BLA_Agonist_Followup_viability: Viability Assessment in the Tox21 Thyroid Hormone Receptor beta Retinoid X Receptor alpha (RXRa) Agonism Beta-lactamase (BLA) Follow-Up Assay (AID 2283970). An outline of the steps:
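In qHTS format, RXRa-bla HEK293T cells (2,500/well) received compound for 16h. ATP content was then measured with CellTiter-Glo, and responses were fitted bidirectionally relative to DMSO controls.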

A further experiment addresses THRB (gene 7068) (UniProt P10828). The experiment can be described thus: TOX21_TRB_COA_Antagonist_Followup_ratio: Tox21 Thyroid Hormone Receptor beta Antagonism through Coactivator Recruitment Follow-Up Assay, Ratio (AID 2283967). An outline of the steps: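 Test compound was incubated with 5.0 nM GST-TRβ LBD in 0.10% BSA. Then 200 nM fluorescein-SRC-2 peptide and 2 nM terbium anti-GST antibody were added. TR-FRET (520:495 nm) was measured and normalized to DMSO and T3 controls.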

Inconclusive results are not listed. Activity calls are given as the source filed them. Rule for the calls, unless noted: active = hit-call score of the fitted dose curve at least 0.9, where 1 is the maximum; inconclusive = response in the unintended direction; inactive = score below 0.9.

Sequence of Retinoic acid receptor RXR-alpha (Homo sapiens) (P19793 whole entry, looked up, the tested form may be a part): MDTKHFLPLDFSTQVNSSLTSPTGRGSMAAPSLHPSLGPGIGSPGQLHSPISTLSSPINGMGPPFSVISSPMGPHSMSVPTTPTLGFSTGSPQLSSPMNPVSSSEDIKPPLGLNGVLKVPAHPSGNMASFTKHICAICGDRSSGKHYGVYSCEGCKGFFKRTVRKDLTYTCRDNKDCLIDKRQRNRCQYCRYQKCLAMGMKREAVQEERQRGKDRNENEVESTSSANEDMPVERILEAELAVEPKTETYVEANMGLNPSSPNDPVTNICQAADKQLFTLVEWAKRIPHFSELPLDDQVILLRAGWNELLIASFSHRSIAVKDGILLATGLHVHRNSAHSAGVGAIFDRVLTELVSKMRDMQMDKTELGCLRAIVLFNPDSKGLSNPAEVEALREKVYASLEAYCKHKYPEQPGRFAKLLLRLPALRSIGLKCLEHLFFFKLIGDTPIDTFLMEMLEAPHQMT
Sequence of THRB (gene 7068) (P10828 whole entry, looked up, the tested form may be a part): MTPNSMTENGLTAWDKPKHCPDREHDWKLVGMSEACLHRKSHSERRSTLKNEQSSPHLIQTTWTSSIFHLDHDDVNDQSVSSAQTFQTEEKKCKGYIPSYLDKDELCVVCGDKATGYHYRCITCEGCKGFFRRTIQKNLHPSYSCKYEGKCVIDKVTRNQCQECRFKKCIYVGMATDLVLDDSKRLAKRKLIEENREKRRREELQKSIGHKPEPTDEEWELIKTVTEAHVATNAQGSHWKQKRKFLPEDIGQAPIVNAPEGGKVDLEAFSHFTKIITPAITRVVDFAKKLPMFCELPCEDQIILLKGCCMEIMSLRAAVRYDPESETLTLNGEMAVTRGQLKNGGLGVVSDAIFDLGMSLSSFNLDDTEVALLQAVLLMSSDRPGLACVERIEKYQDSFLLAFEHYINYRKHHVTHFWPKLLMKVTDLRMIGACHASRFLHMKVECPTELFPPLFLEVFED

Turning to `COc1ccccc1NC(=O)c1cc2ccccc2cc1O`, the AC50 was 28.3 µM (active) in [1], 22 µM (active) in experiment [2] and 24.1 µM (active) in [3].

With `CCCCc1oc2ccccc2c1C(=O)c1cc(I)c(OCCN(CC)CC)c(I)c1`, the outcome in experiment [4] and in experiment [7] was inactive. Besides, the concentration at half-maximal activity (AC50) in [5] was 46.3 µM (active); in experiment [6], 73.9 µM (active); in [8] it was 39.5 µM (active).

Turning to `C=C(c1ccc(C(=O)O)cc1)c1cc2c(cc1C)C(C)(C)CCC2(C)C`, the molecule was called inactive in experiment [9].

As to `Nc1cc(Cl)c(-c2cc(Cl)c(N)cc2Cl)cc1Cl`, the AC50 in experiment [1] was 60.1 µM (active); in experiment [2], 24.6 µM (active); in [3] it was 28 µM (active). Further, the outcome with THRB (gene 7068) was inactive.

Take `Clc1ccc(Nc2nnc(Cc3ccncc3)c3ccccc23)cc1`: the result in experiment [2] was inactive.

For the molecule `Nc1ccn([C@@H]2O[C@H](CO)[C@@H](O)C2O)c(=O)n1` (stereo not given in full), the molecule was classed as inactive (in [1]; with THRB (gene 7068); in experiment [2]; in [3]).

`CC(C)c1c(C(=O)Nc2ccccc2)c(-c2ccccc2)c(-c2ccc(F)cc2)n1CC[C@@H](O)C[C@@H](O)CC(=O)O`: the molecule was called inactive (in experiment [1]; in the experiment with THRB (gene 7068); in [2]; in experiment [3]).

For `O=c1cc(-c2ccccc2)oc2ccc3ccccc3c12`, the call (in experiment [1]; with THRB (gene 7068); in [3]) was inactive.

What is called AC50 is the concentration giving half of the maximal activity seen.
